The supplement of paper PMC11732987, “Enantioselective OTUD7B fragment discovery through chemoproteomics screening and high-throughput optimisation” (Communications Chemistry, 2025)

Tests used:
Test in all cases: log2 ratio of Biotin-Ahx-Ub-VS probe labelling (fragment/DMSO); higher = less target engagement (more negative = stronger competition), active = hit call of the paper (q ≤ 0.05, log2 ratio ≤ -1)
Conditions in all cases: compound concentration: 200 uM; treatment time: 3 h
USP42 = biological target: T1, USP42 (UniProt Q9H9J4)
T1 sequence (whole entry): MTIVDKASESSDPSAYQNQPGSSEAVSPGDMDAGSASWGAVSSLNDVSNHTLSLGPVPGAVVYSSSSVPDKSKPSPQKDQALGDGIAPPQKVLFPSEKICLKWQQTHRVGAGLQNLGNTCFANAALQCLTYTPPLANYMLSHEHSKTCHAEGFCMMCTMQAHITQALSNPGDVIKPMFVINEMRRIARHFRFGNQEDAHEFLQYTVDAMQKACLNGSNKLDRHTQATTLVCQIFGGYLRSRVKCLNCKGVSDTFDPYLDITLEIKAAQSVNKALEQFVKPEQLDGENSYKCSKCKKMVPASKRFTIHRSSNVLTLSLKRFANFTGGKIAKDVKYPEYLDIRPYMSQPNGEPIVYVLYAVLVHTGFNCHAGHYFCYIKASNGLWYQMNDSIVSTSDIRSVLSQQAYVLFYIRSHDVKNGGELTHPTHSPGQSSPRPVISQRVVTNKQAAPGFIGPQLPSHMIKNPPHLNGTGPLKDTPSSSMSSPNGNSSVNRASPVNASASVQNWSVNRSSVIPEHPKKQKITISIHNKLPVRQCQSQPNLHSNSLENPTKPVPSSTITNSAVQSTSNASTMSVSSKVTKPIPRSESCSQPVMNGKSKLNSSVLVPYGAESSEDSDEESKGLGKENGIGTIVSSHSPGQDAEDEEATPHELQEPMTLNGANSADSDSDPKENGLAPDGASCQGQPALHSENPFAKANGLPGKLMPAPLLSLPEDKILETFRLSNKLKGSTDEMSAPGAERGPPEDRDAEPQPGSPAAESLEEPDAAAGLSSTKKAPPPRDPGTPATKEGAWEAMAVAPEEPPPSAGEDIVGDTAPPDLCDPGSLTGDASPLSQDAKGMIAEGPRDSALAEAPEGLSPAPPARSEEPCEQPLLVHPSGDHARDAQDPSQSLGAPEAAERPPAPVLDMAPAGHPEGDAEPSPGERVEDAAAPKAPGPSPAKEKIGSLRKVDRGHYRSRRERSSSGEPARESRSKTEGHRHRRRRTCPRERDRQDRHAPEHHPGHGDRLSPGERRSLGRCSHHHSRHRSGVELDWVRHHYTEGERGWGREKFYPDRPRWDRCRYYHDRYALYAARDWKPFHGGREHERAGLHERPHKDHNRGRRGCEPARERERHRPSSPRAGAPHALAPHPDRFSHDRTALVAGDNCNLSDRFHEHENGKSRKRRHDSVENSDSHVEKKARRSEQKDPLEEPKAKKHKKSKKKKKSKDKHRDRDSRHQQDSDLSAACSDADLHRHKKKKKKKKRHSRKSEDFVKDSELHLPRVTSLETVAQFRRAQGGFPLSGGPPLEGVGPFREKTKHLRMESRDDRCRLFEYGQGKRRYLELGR
How it was run: (§1)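 Each value is an average log2 ratio of fragment to vehicle, tested by unpaired t-test. The underlying Spectronaut label-free quantities were global-median-normalised, and only proteins with ≥2 unique peptides were included. Triplicate HEK293T lysate samples (495 µg) were exposed to fragment at 200 µM or vehicle for 3 h, then to Biotin-Ahx-Ub-VS at 0.5 µM final for 1 h, before NeutrAvidin enrichment of labelled DUBs, LysC and trypsin digestion, and diaPASEF LC-MS/MS.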

USP46 = USP46 (UniProt P62068)
How it was run: as §1

USP47 = biological target: T2, USP47 (UniProt Q96K76)
T2 sequence (whole entry): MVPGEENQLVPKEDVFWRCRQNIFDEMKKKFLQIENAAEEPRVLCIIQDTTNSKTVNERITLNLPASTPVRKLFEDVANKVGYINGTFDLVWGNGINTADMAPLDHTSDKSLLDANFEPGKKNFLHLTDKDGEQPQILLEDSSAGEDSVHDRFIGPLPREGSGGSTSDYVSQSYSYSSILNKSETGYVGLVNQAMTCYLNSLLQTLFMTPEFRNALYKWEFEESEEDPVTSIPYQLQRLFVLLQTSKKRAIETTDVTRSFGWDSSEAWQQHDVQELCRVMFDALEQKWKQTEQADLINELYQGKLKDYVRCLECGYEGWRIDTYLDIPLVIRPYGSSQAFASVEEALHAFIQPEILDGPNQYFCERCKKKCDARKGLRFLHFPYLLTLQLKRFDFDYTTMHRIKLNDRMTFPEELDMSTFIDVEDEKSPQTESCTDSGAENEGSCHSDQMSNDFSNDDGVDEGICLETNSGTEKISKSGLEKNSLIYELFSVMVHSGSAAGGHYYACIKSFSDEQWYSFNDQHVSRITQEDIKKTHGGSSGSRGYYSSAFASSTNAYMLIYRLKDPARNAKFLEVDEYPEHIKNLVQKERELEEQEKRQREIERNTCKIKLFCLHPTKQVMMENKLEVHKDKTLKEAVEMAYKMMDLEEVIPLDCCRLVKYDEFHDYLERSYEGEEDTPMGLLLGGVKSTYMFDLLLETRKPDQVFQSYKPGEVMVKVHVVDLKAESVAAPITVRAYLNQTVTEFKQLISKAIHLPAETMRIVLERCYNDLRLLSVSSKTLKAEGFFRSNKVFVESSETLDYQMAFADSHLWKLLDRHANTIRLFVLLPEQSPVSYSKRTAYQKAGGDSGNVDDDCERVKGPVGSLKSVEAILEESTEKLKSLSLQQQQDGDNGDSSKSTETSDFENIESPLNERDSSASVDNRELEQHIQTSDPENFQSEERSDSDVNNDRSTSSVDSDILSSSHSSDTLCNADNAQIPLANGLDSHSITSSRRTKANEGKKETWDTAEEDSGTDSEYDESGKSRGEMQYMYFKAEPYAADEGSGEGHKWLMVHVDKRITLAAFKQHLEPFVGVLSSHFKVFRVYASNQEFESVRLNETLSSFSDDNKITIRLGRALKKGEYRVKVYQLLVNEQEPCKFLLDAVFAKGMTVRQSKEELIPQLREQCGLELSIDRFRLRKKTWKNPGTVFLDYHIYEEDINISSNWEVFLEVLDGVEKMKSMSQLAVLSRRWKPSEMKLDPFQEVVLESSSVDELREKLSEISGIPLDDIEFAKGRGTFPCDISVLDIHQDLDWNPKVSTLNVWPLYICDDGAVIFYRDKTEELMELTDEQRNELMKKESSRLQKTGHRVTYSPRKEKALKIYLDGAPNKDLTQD
How it was run: as §1

USP48 = biological target: T3, USP48 (UniProt Q86UV5)
T3 sequence (whole entry): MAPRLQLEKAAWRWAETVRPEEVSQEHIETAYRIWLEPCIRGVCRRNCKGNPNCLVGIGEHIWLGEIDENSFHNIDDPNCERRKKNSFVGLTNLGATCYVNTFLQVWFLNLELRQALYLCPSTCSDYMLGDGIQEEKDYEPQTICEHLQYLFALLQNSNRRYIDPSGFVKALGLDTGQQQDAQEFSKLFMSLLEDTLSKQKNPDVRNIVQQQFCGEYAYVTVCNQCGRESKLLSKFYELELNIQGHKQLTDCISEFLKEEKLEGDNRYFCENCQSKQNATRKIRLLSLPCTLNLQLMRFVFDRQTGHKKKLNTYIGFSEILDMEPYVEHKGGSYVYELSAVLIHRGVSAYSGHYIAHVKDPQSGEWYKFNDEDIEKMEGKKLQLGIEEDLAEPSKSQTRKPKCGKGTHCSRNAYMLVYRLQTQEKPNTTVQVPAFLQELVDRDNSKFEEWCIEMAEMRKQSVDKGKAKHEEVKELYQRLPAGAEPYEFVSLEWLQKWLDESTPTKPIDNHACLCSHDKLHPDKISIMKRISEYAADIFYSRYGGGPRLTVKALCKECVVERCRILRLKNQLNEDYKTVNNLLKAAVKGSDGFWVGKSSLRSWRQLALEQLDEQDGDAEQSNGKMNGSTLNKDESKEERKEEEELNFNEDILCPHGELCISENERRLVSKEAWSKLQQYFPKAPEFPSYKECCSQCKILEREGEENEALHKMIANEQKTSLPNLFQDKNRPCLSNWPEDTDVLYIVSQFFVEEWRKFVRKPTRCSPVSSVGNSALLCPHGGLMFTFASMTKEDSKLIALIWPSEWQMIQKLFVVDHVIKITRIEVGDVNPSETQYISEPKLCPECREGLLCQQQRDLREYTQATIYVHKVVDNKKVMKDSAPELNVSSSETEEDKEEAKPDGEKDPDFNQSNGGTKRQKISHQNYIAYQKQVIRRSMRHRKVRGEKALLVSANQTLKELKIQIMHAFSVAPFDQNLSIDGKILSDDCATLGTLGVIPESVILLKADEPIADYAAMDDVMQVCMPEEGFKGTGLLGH
How it was run: as §1

USP5 = biological target: T4, USP5 (UniProt P45974)
T4 sequence (whole entry): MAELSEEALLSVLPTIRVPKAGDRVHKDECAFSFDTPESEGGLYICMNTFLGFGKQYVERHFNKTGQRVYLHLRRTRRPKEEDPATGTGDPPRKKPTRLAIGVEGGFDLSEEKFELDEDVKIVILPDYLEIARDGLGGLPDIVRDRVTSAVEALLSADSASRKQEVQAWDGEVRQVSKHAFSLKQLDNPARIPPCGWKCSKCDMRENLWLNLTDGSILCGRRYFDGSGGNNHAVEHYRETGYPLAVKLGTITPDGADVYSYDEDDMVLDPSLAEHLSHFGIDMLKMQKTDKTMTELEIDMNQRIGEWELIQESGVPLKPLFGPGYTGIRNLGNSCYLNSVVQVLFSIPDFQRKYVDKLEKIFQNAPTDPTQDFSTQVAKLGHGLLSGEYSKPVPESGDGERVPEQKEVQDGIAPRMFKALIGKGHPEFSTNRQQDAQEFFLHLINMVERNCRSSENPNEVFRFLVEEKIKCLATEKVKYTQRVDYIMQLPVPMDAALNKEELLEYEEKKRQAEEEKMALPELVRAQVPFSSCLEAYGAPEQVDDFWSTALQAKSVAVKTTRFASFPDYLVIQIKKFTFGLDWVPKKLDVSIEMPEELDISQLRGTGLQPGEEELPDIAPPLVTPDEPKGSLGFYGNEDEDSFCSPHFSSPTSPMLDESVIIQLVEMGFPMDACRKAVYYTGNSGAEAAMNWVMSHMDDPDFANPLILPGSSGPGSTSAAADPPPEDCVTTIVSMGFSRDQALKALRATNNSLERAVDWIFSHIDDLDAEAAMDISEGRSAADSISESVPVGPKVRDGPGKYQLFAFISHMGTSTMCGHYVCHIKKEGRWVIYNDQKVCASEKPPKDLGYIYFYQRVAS
How it was run: as §1

USP54 = USP54 (UniProt Q70EL1)
How it was run: as §1

USP7 = USP7 (UniProt Q93009)
How it was run: as §1

USP8 = biological target: T5, USP8 (UniProt P40818)
T5 sequence (whole entry): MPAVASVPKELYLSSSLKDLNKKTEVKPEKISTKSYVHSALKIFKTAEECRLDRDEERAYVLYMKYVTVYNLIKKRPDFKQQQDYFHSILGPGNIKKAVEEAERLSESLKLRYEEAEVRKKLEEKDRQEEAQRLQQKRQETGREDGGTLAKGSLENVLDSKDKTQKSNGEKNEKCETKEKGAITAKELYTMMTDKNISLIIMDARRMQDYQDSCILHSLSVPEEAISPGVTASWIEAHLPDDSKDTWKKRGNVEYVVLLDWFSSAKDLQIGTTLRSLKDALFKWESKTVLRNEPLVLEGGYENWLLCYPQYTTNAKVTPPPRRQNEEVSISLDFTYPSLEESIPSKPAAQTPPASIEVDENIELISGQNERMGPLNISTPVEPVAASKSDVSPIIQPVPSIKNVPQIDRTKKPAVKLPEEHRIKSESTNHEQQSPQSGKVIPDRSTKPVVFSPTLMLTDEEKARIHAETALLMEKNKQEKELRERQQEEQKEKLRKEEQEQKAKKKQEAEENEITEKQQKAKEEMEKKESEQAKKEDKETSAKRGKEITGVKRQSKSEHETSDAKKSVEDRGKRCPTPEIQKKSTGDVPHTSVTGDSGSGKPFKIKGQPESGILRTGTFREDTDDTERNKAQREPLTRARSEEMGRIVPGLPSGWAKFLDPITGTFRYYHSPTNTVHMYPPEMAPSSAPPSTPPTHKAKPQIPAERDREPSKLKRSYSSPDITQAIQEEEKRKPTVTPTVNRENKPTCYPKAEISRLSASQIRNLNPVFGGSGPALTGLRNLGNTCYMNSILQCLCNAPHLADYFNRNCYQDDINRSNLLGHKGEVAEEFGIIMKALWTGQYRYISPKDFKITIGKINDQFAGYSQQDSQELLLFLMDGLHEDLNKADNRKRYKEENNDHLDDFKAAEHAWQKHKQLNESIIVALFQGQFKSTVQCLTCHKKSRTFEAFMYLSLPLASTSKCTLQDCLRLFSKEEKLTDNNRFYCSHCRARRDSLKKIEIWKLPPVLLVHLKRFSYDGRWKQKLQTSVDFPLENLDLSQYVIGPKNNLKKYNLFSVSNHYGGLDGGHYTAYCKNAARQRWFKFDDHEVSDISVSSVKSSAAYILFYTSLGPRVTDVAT
How it was run: as §1

USP9X = USP9X (UniProt Q93008)
How it was run: as §1

UniProt O00487 = biological target: UniProt O00487
How it was run: as §1

Measured: log2 ratio of Biotin-Ahx-Ub-VS probe labelling

Chain of USP9X (Q93008 whole entry): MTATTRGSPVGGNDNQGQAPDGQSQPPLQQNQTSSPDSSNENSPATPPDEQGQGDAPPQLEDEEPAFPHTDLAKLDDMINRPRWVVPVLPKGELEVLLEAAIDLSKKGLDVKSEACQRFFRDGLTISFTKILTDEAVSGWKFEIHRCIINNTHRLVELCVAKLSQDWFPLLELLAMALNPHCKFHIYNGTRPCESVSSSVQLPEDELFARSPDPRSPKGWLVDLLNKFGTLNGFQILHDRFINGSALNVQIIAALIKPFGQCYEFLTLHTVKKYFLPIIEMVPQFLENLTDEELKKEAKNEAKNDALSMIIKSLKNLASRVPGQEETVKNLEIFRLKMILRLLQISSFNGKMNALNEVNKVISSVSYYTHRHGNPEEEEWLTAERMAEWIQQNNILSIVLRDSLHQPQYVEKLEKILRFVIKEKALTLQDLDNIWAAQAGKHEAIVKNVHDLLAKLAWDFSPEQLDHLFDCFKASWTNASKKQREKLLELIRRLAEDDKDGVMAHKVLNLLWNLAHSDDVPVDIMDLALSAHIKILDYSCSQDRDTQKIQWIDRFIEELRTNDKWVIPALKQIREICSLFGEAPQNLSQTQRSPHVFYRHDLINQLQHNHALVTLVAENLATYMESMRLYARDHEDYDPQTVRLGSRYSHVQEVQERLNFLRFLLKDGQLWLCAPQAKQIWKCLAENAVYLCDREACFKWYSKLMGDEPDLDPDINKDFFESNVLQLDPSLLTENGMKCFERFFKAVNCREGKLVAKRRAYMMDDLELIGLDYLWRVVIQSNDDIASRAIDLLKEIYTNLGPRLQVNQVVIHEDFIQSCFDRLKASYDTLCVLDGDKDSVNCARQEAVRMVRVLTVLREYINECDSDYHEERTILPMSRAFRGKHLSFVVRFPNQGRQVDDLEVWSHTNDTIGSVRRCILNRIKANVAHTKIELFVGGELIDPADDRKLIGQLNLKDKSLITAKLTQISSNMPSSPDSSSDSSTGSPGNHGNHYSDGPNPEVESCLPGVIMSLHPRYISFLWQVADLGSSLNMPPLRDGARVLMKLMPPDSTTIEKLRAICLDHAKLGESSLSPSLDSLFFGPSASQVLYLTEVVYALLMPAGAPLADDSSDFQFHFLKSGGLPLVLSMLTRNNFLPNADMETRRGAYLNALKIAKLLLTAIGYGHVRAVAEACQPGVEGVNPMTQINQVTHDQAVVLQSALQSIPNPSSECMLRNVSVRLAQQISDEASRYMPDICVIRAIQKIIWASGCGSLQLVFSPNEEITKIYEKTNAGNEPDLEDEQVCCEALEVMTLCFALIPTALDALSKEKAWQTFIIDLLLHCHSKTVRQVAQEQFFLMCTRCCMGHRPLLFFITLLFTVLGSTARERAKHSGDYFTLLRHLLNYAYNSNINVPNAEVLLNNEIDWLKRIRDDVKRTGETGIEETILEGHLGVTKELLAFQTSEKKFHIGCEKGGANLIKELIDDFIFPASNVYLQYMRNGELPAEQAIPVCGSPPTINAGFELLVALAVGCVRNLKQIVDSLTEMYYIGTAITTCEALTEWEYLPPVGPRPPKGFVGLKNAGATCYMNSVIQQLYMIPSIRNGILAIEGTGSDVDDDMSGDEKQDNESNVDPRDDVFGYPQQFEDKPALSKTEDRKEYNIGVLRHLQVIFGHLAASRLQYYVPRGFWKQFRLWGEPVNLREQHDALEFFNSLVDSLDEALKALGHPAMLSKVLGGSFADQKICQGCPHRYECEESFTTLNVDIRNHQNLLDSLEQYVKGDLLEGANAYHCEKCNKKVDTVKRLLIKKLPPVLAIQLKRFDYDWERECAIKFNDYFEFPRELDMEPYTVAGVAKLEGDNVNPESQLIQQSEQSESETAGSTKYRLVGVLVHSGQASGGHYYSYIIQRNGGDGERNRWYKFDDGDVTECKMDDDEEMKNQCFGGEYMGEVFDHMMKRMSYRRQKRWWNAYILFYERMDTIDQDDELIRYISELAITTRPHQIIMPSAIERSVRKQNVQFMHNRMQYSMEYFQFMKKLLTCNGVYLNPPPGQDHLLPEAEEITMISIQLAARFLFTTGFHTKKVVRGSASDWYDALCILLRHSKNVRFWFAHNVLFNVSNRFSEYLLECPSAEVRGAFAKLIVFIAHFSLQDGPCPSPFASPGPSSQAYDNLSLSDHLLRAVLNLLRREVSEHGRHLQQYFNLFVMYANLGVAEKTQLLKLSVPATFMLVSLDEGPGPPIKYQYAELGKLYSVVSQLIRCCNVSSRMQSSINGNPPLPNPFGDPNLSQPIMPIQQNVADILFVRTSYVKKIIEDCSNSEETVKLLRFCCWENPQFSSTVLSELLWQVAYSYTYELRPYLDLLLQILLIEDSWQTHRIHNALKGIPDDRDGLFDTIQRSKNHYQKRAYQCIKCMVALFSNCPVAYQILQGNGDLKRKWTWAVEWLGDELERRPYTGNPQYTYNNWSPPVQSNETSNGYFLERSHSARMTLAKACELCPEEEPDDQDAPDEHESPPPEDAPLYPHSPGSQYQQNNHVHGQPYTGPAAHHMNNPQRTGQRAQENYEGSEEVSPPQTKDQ
Chain of UniProt O00487 (O00487 whole entry): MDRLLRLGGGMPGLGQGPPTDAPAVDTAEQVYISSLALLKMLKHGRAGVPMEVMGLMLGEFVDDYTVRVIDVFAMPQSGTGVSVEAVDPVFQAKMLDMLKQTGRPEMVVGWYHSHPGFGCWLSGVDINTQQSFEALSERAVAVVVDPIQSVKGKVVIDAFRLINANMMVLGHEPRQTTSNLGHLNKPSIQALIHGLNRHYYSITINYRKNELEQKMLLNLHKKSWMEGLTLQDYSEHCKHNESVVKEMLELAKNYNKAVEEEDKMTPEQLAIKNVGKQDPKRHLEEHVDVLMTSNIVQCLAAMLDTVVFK
Chain of USP54 (Q70EL1 whole entry): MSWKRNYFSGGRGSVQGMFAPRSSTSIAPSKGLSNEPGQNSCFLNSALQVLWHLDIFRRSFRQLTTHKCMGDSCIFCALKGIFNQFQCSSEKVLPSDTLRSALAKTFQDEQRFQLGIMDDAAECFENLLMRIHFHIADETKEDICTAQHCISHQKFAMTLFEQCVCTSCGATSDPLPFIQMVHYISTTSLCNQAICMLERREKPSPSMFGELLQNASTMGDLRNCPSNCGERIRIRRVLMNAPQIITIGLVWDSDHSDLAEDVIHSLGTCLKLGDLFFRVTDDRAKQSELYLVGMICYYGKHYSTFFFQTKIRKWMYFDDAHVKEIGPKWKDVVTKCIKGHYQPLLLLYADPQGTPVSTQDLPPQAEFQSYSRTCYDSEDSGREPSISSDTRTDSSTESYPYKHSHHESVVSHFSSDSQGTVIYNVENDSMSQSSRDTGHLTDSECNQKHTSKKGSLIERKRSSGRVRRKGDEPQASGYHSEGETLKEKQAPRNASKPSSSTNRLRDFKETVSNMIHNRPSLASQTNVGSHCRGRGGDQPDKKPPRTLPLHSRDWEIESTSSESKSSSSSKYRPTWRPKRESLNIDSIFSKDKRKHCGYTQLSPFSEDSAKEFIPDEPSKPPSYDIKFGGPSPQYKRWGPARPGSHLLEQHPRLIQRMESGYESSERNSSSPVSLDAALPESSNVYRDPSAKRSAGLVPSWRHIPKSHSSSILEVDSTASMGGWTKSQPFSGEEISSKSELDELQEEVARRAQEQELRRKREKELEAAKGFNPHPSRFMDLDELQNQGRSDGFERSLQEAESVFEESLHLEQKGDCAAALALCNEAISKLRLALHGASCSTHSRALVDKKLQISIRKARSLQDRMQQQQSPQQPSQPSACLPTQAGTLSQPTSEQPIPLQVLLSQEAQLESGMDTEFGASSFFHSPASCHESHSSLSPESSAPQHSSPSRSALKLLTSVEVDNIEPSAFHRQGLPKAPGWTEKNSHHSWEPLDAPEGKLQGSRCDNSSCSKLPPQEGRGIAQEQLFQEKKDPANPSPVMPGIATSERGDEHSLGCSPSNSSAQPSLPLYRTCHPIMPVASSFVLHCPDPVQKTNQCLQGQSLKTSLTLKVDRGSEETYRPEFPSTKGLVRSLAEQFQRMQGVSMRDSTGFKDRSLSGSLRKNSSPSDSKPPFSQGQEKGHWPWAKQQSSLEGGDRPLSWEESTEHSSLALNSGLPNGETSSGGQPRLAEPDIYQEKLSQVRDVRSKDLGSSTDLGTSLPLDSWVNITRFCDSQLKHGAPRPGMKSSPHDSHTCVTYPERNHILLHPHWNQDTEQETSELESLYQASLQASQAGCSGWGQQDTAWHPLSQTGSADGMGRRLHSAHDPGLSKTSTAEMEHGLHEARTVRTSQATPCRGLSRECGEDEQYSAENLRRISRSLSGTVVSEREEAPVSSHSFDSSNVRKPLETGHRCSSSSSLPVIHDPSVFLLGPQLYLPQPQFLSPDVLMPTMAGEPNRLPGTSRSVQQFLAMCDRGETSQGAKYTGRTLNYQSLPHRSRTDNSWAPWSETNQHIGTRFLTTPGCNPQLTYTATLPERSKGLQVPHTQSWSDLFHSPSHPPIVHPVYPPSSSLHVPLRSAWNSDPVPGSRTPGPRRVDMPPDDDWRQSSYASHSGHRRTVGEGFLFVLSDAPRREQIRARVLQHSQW
Chain of USP46 (P62068 whole entry): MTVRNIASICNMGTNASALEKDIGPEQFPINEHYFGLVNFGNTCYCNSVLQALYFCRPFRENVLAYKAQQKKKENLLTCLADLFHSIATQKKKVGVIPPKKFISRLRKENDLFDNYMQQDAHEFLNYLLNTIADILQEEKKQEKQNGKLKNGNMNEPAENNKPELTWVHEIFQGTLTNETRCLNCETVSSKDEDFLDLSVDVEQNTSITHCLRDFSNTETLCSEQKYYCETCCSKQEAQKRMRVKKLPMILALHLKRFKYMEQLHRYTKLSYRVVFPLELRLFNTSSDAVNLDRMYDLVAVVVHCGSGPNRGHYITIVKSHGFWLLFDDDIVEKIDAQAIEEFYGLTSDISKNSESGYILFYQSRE

Cl.O=C(CCl)N1CCCC(c2ncc[nH]2)C1 (stereo not given)
inactive: USP42 -0.153 | USP46 0.183 | USP47 -0.357 | USP48 -0.331 | USP5 0.191 | USP54 0.506 | USP7 -0.273 | USP8 -0.0352 | USP9X -0.121 | UniProt O00487 -0.0974
